Measured values from PubChem BioAssay AID977607 (Broad Institute, 2014).
Among all 1,500 compounds or so, about 460 (31%) were called active. Roughly 1% stayed inconclusive and do not appear here. A selection follows. Results with a measured potency or affinity are listed apart. A number with no mark means an inactive call.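 The calls were made as follows: active = curve reaches 40% activation over neutral controls at an AC40 no higher than the top valid tested concentration; inconclusive = no clear call, values can overlap the other calls; inactive = signal moving opposite to the expected increase, and the rest.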

Assay: activators of glucose-dependent insulin secretion, dose response, cell-based, INS-1E, Gaussia luciferase, luminescence, cherry-pick, set 2 (AID 977607);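 also: 0% = median of the plate neutral control wells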
Conditions: INS-1E GLuc insulin secretion reporter, 2-3 h, active compounds read high
[1] = at 35 µM, 100% = signal doubled over neutral wells unless noted

**Q.** For COc1ccc(-c2cc(C(=O)N(C)Cc3ccc(OC)c(OC)c3OC)c3ccccc3n2)cc1OC, which max activation [1] is on record?
**A.** 13.2% [at 11 µM, 100% = signal doubled over neutral wells]

**Q.** Which max activation [1] does the source give for COc1ccc(CN(C)C(=O)c2cc(-c3ccc(OC)c(OC)c3)nc3ccccc23)c(OC)c1 here?
**A.** -23.5%

**Q.** For c1cn2cc(-c3ccc(CN4CCOCC4)cc3)ccc2n1, which max activation [1] is on record?
**A.** -25.5% [at 3.8 µM, 100% = signal doubled over neutral wells]

**Q.** For O=c1[nH]c2cc(Cl)ccc2n(CCNc2ncc(C(F)(F)F)cc2Cl)c1=O, which max activation [1] is on record?
**A.** -28.9% [at 3.8 µM, 100% = signal doubled over neutral wells]

**Q.** For COc1ccc(-c2cc3nc4ccccc4n3c(N)c2C#N)cc1, which max activation [1] is on record?
**A.** -29% [at 0.135 µM, 100% = signal doubled over neutral wells]

**Q.** Which max activation [1] does the source give for O=C(O)c1ccc(-c2nc(-c3ccccc3)c(-c3cccs3)[nH]2)cc1 here?
**A.** 6.45% [at 1.2 µM, 100% = signal doubled over neutral wells]

**Q.** Which max activation [1] does the source give for COc1ccc(-c2ocnc2C(=O)Nc2ccc(N3CCOCC3)cc2N2CCOCC2)cc1OC here?
**A.** -29.2%

**Q.** For COc1ccc(C2CC(c3ccc(OC)c(OC)c3)=NN2C(=O)c2ccccc2)cc1 (configuration not stated), which max activation [1] is on record?
**A.** -8.01% [at 0.0016 µM, 100% = signal doubled over neutral wells]

**Q.** With O=c1c2ccccc2c(-c2ccccc2)nn1-c1ccccn1 as the compound, how does the max activation [1] read?
**A.** -14.4%

**Q.** With COc1cc2c3nnc(-c4ccccc4)c-3cn(Cc3ccccc3F)c2cc1OC as the compound, how does the max activation [1] read?
**A.** -22.1% [at 0.135 µM, 100% = signal doubled over neutral wells]

**Q.** With COc1ccc(CNC(=O)C2Cc3c(-c4cccc(F)c4)ccnc3O2)cc1OC (configuration not stated) as the compound, how does the max activation [1] read?
**A.** -18.6% [at 0.015 µM, 100% = signal doubled over neutral wells]

**Q.** Which max activation [1] does the source give for COc1ccccc1Cn1c(=O)oc2ccccc21 here?
**A.** -27.7% [at 0.005 µM, 100% = signal doubled over neutral wells]

**Q.** For FC(F)(F)c1ccc(Cl)c(-n2c(Cc3cccs3)n[nH]c2=S)c1, which max activation [1] is on record?
**A.** -14.3% [at 0.005 µM, 100% = signal doubled over neutral wells]

**Q.** Which max activation [1] does the source give for COc1ccc(/C=C2/SC(=O)N(NS(=O)(=O)c3ccccc3)C2=S)cc1OC here?
**A.** -21.6% [at 0.015 µM, 100% = signal doubled over neutral wells]

**Q.** Which max activation [1] does the source give for CC1(C)CCCC(C)(C)N1CC(O)COCCOc1ccc(Br)cc1 (configuration not stated) here?
**A.** -12.4%

**Q.** Which max activation [1] does the source give for CCS(=O)(=O)c1nc(S(=O)(=O)c2ccc(C)cc2)c(N2CCC(O)CC2)s1 here?
**A.** -18.3% [at 0.42 µM, 100% = signal doubled over neutral wells]

**Q.** For Cc1ccnc(NS(=O)(=O)c2ccc(NC(=O)CCc3ccccc3)cc2)n1, which max activation [1] is on record?
**A.** 33.7% [at 1.2 µM, 100% = signal doubled over neutral wells]

**Q.** Which max activation [1] does the source give for Cc1ccc2c(=O)cc(C(=O)NC3CCS(=O)(=O)C3)oc2c1C (configuration not stated) here?
**A.** -12.4% [at 0.046 µM, 100% = signal doubled over neutral wells]

**Q.** With CCC(=O)Nc1ccc(C(=O)N/N=C/c2cccnc2)cc1 as the compound, how does the max activation [1] read?
**A.** -26.1% [at 3.8 µM, 100% = signal doubled over neutral wells]

**Q.** Which max activation [1] does the source give for COc1ccc2oc(C(=O)Nc3nnc(C)s3)c(C)c2c1 here?
**A.** -20% [at 0.015 µM, 100% = signal doubled over neutral wells]

**Q.** What does the source list for CCc1nc(N)nc(N)c1-c1ccc(Cl)c(N=[N+]=[N-])c1?
**A.** max activation (at 0.046 µM, 100% = signal doubled over neutral wells): -14.5%; max activation (at 1.2 µM, 100% = signal doubled over neutral wells): -22.8%

**Q.** For Cc1ccc(-c2csc(NC(=O)CCCc3cccs3)n2)cc1, which max activation [1] is on record?
**A.** 22% [at 0.42 µM, 100% = signal doubled over neutral wells]

**Q.** With CCCc1nc2n[nH]c(N)c2c2c1COC(C)(C)C2 as the compound, how does the max activation [1] read?
**A.** 19.9%

**Q.** Which max activation [1] does the source give for COc1ccc(CN(C)C(=O)COc2cccc(-n3cnnn3)c2)cc1OC here?
**A.** 25.6%

**Q.** With COc1ccccc1CNS(=O)(=O)c1cc(-c2cc(C)no2)ccc1C(C)C as the compound, how does the max activation [1] read?
**A.** -29.2%

**Q.** For COc1ccc(-c2cc(C(=O)N3CCCCCC3)no2)cc1OC, which max activation [1] is on record?
**A.** -22% [at 3.8 µM, 100% = signal doubled over neutral wells]

**Q.** For COCCNC(=O)c1ccc(N(C)S(=O)(=O)c2ccc(OC)c(OC)c2)cc1, which max activation [1] is on record?
**A.** 19.5% [at 0.005 µM, 100% = signal doubled over neutral wells]

**Q.** With O=C(N/N=C/c1cc(Cl)ccc1O)c1ccc(Br)cc1 as the compound, how does the max activation [1] read?
**A.** -24.4% [at 3.8 µM, 100% = signal doubled over neutral wells]

**Q.** Which max activation [1] does the source give for C=CCc1cccc(/C=N/NC(=O)CCC(=O)Nc2ccc(C)cc2)c1O here?
**A.** -34.3%

**Q.** Which max activation [1] does the source give for Cc1nc2ccccc2c(=O)n1/N=C/c1ccc(N(C)C)cc1 here?
**A.** -10.6% [at 1.2 µM, 100% = signal doubled over neutral wells]

**Q.** Which max activation [1] does the source give for CCc1nc2c(OCCC3CCCCC3)cccn2c1N(C)C(=O)c1ccco1 here?
**A.** -35%

**Q.** Which max activation [1] does the source give for Cc1ccccc1CN(C)Cc1cc(=O)oc2c(C)c(C)ccc12 here?
**A.** -33.3%

**Q.** With O=C(c1ccccc1)N(C(=O)c1ccccc1)N1CCCC1 as the compound, how does the max activation [1] read?
**A.** 28.2% [at 0.046 µM, 100% = signal doubled over neutral wells]

**Q.** For O=C(O)CCN1c2ccccc2Sc2ccccc21, which max activation [1] is on record?
**A.** -23% [at 3.8 µM, 100% = signal doubled over neutral wells]

**Q.** For COc1ccc(/C=N/Nc2ncnc3c2[nH]c2ccccc23)c(OC)c1OC, which max activation [1] is on record?
**A.** -28.4% [at 0.005 µM, 100% = signal doubled over neutral wells]

**Q.** Which max activation [1] does the source give for O=C(CCc1ccccc1)NNC(=O)COc1ccccc1Cl here?
**A.** 22.3% [at 0.42 µM, 100% = signal doubled over neutral wells]

**Q.** Which max activation [1] does the source give for c1ccc2c(N3CCCCC3)nc(N3CCCC3)nc2c1 here?
**A.** 34.7%

**Q.** With O=S(=O)(N1CCOCC1)n1c(Cc2ccccc2)nc2ccccc21 as the compound, how does the max activation [1] read?
**A.** -18.5% [at 0.046 µM, 100% = signal doubled over neutral wells]

**Q.** For CCOC(=O)C1CCCN(C(=O)c2cccnc2Oc2ccccc2)CC1 (configuration not stated), which max activation [1] is on record?
**A.** 48.6% [at 1.2 µM, 100% = signal doubled over neutral wells]

**Q.** For COc1ccc(CCNCc2cc3ccc(C)cc3[nH]c2=O)cc1OC, which max activation [1] is on record?
**A.** 20.9% [at 11 µM, 100% = signal doubled over neutral wells]

**Q.** For COC(=O)[C@]1(Cc2ccccc2)N[C@H](CN(C)C(=O)Nc2ccc(C)cc2)[C@@H]2C(=O)N(C)C(=O)[C@@H]21, which max activation [1] is on record?
**A.** -13.8% [at 11 µM, 100% = signal doubled over neutral wells]

**Q.** Which max activation [1] does the source give for O=C(Nc1ccc(S(=O)(=O)N2CCOCC2)cc1)c1ccc(=O)[nH]c1 here?
**A.** -14.6% [at 0.046 µM, 100% = signal doubled over neutral wells]

**Q.** Which max activation [1] does the source give for O=C(NCc1ccc(Cl)cc1)c1cc(=O)[nH]c2ccc(S(=O)(=O)N3CCOCC3)cc12 here?
**A.** 27.5% [at 0.005 µM, 100% = signal doubled over neutral wells]

**Q.** For CCN(Cc1ccccc1)S(=O)(=O)c1ccccc1Br, which max activation [1] is on record?
**A.** -30.7%

**Q.** With CC/C(O)=C1\C(=O)CC(C)(C)CC1=Nc1ccccc1C as the compound, how does the max activation [1] read?
**A.** -12.4% [at 0.046 µM, 100% = signal doubled over neutral wells]

**Q.** Which max activation [1] does the source give for CCc1onc(C)c1C(=O)Nc1ccc(N2CCOCC2)cc1 here?
**A.** -20.7% [at 11 µM, 100% = signal doubled over neutral wells]

**Q.** With CCCC(=O)Nc1ccc(N2CCN(S(C)(=O)=O)CC2)cc1 as the compound, how does the max activation [1] read?
**A.** -16% [at 11 µM, 100% = signal doubled over neutral wells]

**Q.** For CCn1c(C)nc2cc(S(=O)(=O)C(F)(F)F)ccc21, which max activation [1] is on record?
**A.** -18% [at 0.135 µM, 100% = signal doubled over neutral wells]

**Q.** With COC(=O)c1scc(C)c1NC(=O)CC1NCCNC1=O (configuration not stated) as the compound, how does the max activation [1] read?
**A.** -9.21% [at 0.0016 µM, 100% = signal doubled over neutral wells]

**Q.** For O=C(c1ccc2c(c1)OCO2)N1CCN(S(=O)(=O)c2ccccc2)CC1, which max activation [1] is on record?
**A.** -16.9% [at 0.42 µM, 100% = signal doubled over neutral wells]

**Q.** With O=C(O)c1ccc(S(=O)(=O)NCc2ccc3c(c2)OCO3)cc1 as the compound, how does the max activation [1] read?
**A.** -14.4% [at 0.42 µM, 100% = signal doubled over neutral wells]

**Q.** With COc1ccc(S(=O)(=O)N(C)c2ccc(C(=O)NCC3CCCO3)cc2)cc1OC (configuration not stated) as the compound, how does the max activation [1] read?
**A.** -7.27% [at 1.2 µM, 100% = signal doubled over neutral wells]

**Q.** Which max activation [1] does the source give for COC(=O)COc1ccc(C)cc1-n1nc2ccccc2n1 here?
**A.** 22.5%

**Q.** Which max activation [1] does the source give for CC(=O)c1cccc(Nc2ncnc3ccc(Br)cc23)c1 here?
**A.** -20.3% [at 0.0016 µM, 100% = signal doubled over neutral wells]

**Q.** For COc1cccc(-c2nnn(CC(=O)O)n2)c1, which max activation [1] is on record?
**A.** -16%

**Q.** Which max activation [1] does the source give for CCOc1cc(C(=O)N(C)CC(=O)Nc2cccc3ccccc23)ccc1OC here?
**A.** 18.1% [at 11 µM, 100% = signal doubled over neutral wells]
